Test results taken from PubChem BioAssay AID1159580 (chemical genetic matrix, 2015).
Out of some 5,500 compounds screened, about 2,000 (36%) were called active. Not shown: some 18% with an inconclusive outcome. Rule as the data show it: active = normalized growth mostly below about 0.91 (no sharp cut-off); inconclusive = no clear call, values can overlap the other calls; inactive = mostly above about 0.92. This is one part of the list.

Experiment: chemical genetic growth profiling, strain panel (AID 1159580);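 also: tested at 20 µM; growth read once vehicle control cultures reached saturation at 30 °C; 1 = growth at the plate median or of vehicle wells; lower values mean less growth of the strain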
Settings: growth OD
[1] = S. cerevisiae deletion strains, locus YAL013W, strain DEP1, stronger effect = lower value
[2] = S. cerevisiae deletion strains, locus YBR229C, strain ROT2, stronger effect = lower value
[3] = S. cerevisiae deletion strains, locus YDL101C, strain DUN1, stronger effect = lower value
[4] = S. cerevisiae deletion strains, locus YDR150W, strain NUM1, stronger effect = lower value
[5] = S. cerevisiae deletion strains, locus YEL061C, strain CIN8, stronger effect = lower value
[6] = S. cerevisiae deletion strains, locus YGR078C, strain PAC10, stronger effect = lower value
[7] = S. cerevisiae deletion strains, locus YHR030C, strain SLT2, stronger effect = lower value
[8] = S. cerevisiae deletion strains, locus YJR043C, strain POL32, stronger effect = lower value
[9] = S. cerevisiae deletion strains, locus YJR075W, strain HOC1, stronger effect = lower value
[10] = S. cerevisiae deletion strains, locus YLR039C, strain RIC1, stronger effect = lower value
[11] = S. cerevisiae deletion strains, locus YLR262C, strain YPT6, stronger effect = lower value
[12] = S. cerevisiae deletion strains, locus YMR263W, strain SAP30, stronger effect = lower value
[13] = S. cerevisiae deletion strains, locus YNL153C, strain GIM3, stronger effect = lower value
[14] = S. cerevisiae deletion strains, locus YNL322C, strain KRE1, stronger effect = lower value
[15] = S. cerevisiae deletion strains, locus YPL055C, strain LGE1, stronger effect = lower value
[16] = S. cerevisiae deletion strains, locus YPL241C, strain CIN2, stronger effect = lower value

Measured: normalized growth

CC(=O)C1CCC2C3CC(=O)C4=CC(=O)CCC4(C)C3CCC12C (configuration not stated)
inactive: [1] 0.971 | S. cerevisiae deletion strains, locus YBR021W, strain FUR4, stronger effect = lower value 0.995 | [2] 0.955 | S. cerevisiae deletion strains, locus YCL029C, strain bik1, stronger effect = lower value 0.972 | S. cerevisiae deletion strains, locus YDL035C, strain GPR1, stronger effect = lower value 0.971 | S. cerevisiae deletion strains, locus YDL074C, strain BRE1, stronger effect = lower value 0.875 | [3] 0.935 | S. cerevisiae deletion strains, locus YDL134C, strain PPH21, stronger effect = lower value 0.976 | S. cerevisiae deletion strains, locus YDL185W, strain tfp1, stronger effect = lower value 0.946 | S. cerevisiae deletion strains, locus YDL192W, strain arf1, stronger effect = lower value 0.982 | S. cerevisiae deletion strains, locus YDR101C, strain arx1, stronger effect = lower value 0.99 | [4] 0.95 | S. cerevisiae deletion strains, locus YDR162C, strain NBP2, stronger effect = lower value 0.866 | S. cerevisiae deletion strains, locus YDR318W, strain mcm21, stronger effect = lower value 0.996 | S. cerevisiae deletion strains, locus YDR388W, stronger effect = lower value 0.983 | S. cerevisiae deletion strains, locus YDR502C, strain sam2, stronger effect = lower value 0.95 | [5] 0.981 | S. cerevisiae deletion strains, locus YER110C, stronger effect = lower value 0.971 | S. cerevisiae deletion strains, locus YER155C, strain BEM2, stronger effect = lower value 1 | S. cerevisiae deletion strains, locus YER167W, strain BCK2, stronger effect = lower value 0.995 | S. cerevisiae deletion strains, locus YGL078C, strain dbp3, stronger effect = lower value 0.979 | S. cerevisiae deletion strains, locus YGL086W, strain mad1, stronger effect = lower value 1.01 | S. cerevisiae deletion strains, locus YGL248W, strain PDE1, stronger effect = lower value 0.967 | [6] 0.928 | S. cerevisiae deletion strains, locus YGR135W, strain pre9, stronger effect = lower value 0.926 | S. cerevisiae deletion strains, locus YGR229C, strain SMI1, stronger effect = lower value 1.03 | S. cerevisiae deletion strains, locus YGR252W, strain gcn5, stronger effect = lower value 1.02 | [7] 0.995 | S. cerevisiae deletion strains, locus YHR079C, strain IRE1 (second series), stronger effect = lower value 0.984 | S. cerevisiae deletion strains, locus YHR094C, strain hxt1, stronger effect = lower value 0.982 | S. cerevisiae deletion strains, locus YHR129C, strain ARP1, stronger effect = lower value 0.985 | S. cerevisiae deletion strains, locus YHR200W, strain rpn10, stronger effect = lower value 0.982 | S. cerevisiae deletion strains, locus YIL066C, strain RNR3, stronger effect = lower value 0.948 | S. cerevisiae deletion strains, locus YIL073C, strain SPO22, stronger effect = lower value 0.99 | S. cerevisiae deletion strains, locus YIL125W, strain kgd1, stronger effect = lower value 0.983 | S. cerevisiae deletion strains, locus YIR030C, strain dcg1, stronger effect = lower value 0.982 | S. cerevisiae deletion strains, locus YJL095W, strain BCK1, stronger effect = lower value 0.965 | S. cerevisiae deletion strains, locus YJL134W, strain LCB3, stronger effect = lower value 0.975 | S. cerevisiae deletion strains, locus YJL168C, strain set2, stronger effect = lower value 0.978 | S. cerevisiae deletion strains, locus YJL187C, strain SWE1 (second series), stronger effect = lower value 0.931 | [8] 1.01 | [9] 0.953 | S. cerevisiae deletion strains, locus YKL009W, strain mrt4, stronger effect = lower value 0.968 | S. cerevisiae deletion strains, locus YKL068W, stronger effect = lower value 0.982 | S. cerevisiae deletion strains, locus YKL085W, strain MDH1 (second series), stronger effect = lower value 0.943 | S. cerevisiae deletion strains, locus YKL085W, strain MDH1, stronger effect = lower value 0.943 | S. cerevisiae deletion strains, locus YKL190W, strain CNB1, stronger effect = lower value 0.964 | S. cerevisiae deletion strains, locus YKR001C, strain vps1, stronger effect = lower value 0.971 | [10] 0.735 | S. cerevisiae deletion strains, locus YLR058C, strain SHM2, stronger effect = lower value 0.971 | S. cerevisiae deletion strains, locus YLR102C, strain apc9, stronger effect = lower value 0.971 | [11] 0.749 | S. cerevisiae deletion strains, locus YLR268W, strain sec22, stronger effect = lower value 0.928 | S. cerevisiae deletion strains, locus YLR330W, strain CHS5, stronger effect = lower value 0.989 | S. cerevisiae deletion strains, locus YLR342W, strain FKS1 (second series), stronger effect = lower value 1.01 | S. cerevisiae deletion strains, locus YLR371W, strain rom2, stronger effect = lower value 0.986 | S. cerevisiae deletion strains, locus YLR418C, strain cdc73, stronger effect = lower value 0.862 | S. cerevisiae deletion strains, locus YML016C, strain PPZ1, stronger effect = lower value 0.979 | S. cerevisiae deletion strains, locus YML032C, strain rad52, stronger effect = lower value 1.01 | S. cerevisiae deletion strains, locus YML124C, strain tub3, stronger effect = lower value 0.998 | S. cerevisiae deletion strains, locus YMR078C, strain ctf18, stronger effect = lower value 0.968 | S. cerevisiae deletion strains, locus YMR223W, strain ubp8, stronger effect = lower value 1 | [12] 0.936 | S. cerevisiae deletion strains, locus YMR307W, strain GAS1, stronger effect = lower value 1.01 | S. cerevisiae deletion strains, locus YNL067W, strain RPL9B, stronger effect = lower value 0.936 | S. cerevisiae deletion strains, locus YNL128W, strain TEP1, stronger effect = lower value 0.924 | [13] 0.922 | S. cerevisiae deletion strains, locus YNL233W, strain BNI4, stronger effect = lower value 0.972 | S. cerevisiae deletion strains, locus YNL250W, strain rad50, stronger effect = lower value 0.948 | S. cerevisiae deletion strains, locus YNL271C, strain bni1, stronger effect = lower value 0.983 | S. cerevisiae deletion strains, locus YNL298W, strain CLA4, stronger effect = lower value 0.968 | S. cerevisiae deletion strains, locus YNL307C, strain MCK1, stronger effect = lower value 0.971 | [14] 0.977 | S. cerevisiae deletion strains, locus YNR052C, strain pop2, stronger effect = lower value 0.989 | S. cerevisiae deletion strains, locus YOL006C, strain TOP1, stronger effect = lower value 0.846 | S. cerevisiae deletion strains, locus YOL012C, strain htz1 0.923 | S. cerevisiae deletion strains, locus YOL147C, strain pex11, stronger effect = lower value 0.99 | S. cerevisiae deletion strains, locus YOR061W, strain CKA2, stronger effect = lower value 0.942 | S. cerevisiae deletion strains, locus YOR069W, strain VPS5, stronger effect = lower value 0.975 | S. cerevisiae deletion strains, locus YOR136W, strain idh2, stronger effect = lower value 0.984 | S. cerevisiae deletion strains, locus YOR144C, strain elg1, stronger effect = lower value 0.988 | S. cerevisiae deletion strains, locus YOR184W, strain ser1, stronger effect = lower value 0.959 | S. cerevisiae deletion strains, locus YOR316C, strain cot1, stronger effect = lower value 0.968 | [15] 0.852 | [16] 0.974 | S. cerevisiae deletion strains, locus YPR119W, strain clb2, stronger effect = lower value 0.99 | S. cerevisiae deletion strains, locus YPR141C, strain kar3, stronger effect = lower value 0.957 | S. cerevisiae deletion strains, locus YPR163C, strain tif3, stronger effect = lower value 0.967 | S. cerevisiae deletion strains, locus YPR167C, strain met16, stronger effect = lower value 0.979 | S. cerevisiae deletion strains, strain wtn01, stronger effect = lower value 0.951 | S. cerevisiae strains, strain wild type, stronger effect = lower value 0.972

CC12CCC3C(CCC4=CC(=O)CCC43CO)C1CCC2OC(=O)c1ccccc1 (configuration not stated)
inactive: [1] 0.994 | [2] 1.01 | S. cerevisiae deletion strains, locus YCL061C, strain MRC1, stronger effect = lower value 0.999 | [3] 1.01 | [4] 0.993 | [5] 1 | [6] 1.01 | [7] 0.946 | S. cerevisiae deletion strains, locus YHR087W, strain rtc3, stronger effect = lower value 1.01 | S. cerevisiae deletion strains, locus YJL187C, strain SWE1, stronger effect = lower value 1.02 | [8] 0.996 | [9] 1.02 | [10] 0.978 | S. cerevisiae deletion strains, locus YLR058C, strain SHM2 (second series), stronger effect = lower value 1 | S. cerevisiae deletion strains, locus YLR085C, strain ARP6, stronger effect = lower value 1 | [11] 0.956 | S. cerevisiae deletion strains, locus YML094W, strain GIM5, stronger effect = lower value 1 | S. cerevisiae deletion strains, locus YMR219W, strain ESC1, stronger effect = lower value 1.01 | [12] 0.991 | [13] 1.01 | S. cerevisiae deletion strains, locus YNL298W, strain CLA4 (second series), stronger effect = lower value 1.05 | [14] 1.02 | S. cerevisiae deletion strains, locus YNR030W, strain Alg12, stronger effect = lower value 0.986 | [15] 1.02 | [16] 1.02 | S. cerevisiae deletion strains, locus YPR135W, strain CTF4, stronger effect = lower value 0.923
